Inconclusive results are not listed. A number with no mark means an inactive call. The source made the active and inactive calls. The call rests on the fitted dose curve; in most records, active means well fitted inhibition curve with a large enough effect; inconclusive means small, poorly fitted or top-dose-only effect; inactive means flat fitted curve, though single readings scatter.
biological target: Cruzipain (Trypanosoma cruzi) (UniProt P25779); assay: Inhibitors of Cruzain: Benzimidazole Series - Round 1; conditions: purified cruzain, Z-FR-AMC fluorogenic cleavage; series mostly up to 57.1 µM; activity change, negative = inhibition: at the top concentration
Sequence (P25779 123-467 limits assumed): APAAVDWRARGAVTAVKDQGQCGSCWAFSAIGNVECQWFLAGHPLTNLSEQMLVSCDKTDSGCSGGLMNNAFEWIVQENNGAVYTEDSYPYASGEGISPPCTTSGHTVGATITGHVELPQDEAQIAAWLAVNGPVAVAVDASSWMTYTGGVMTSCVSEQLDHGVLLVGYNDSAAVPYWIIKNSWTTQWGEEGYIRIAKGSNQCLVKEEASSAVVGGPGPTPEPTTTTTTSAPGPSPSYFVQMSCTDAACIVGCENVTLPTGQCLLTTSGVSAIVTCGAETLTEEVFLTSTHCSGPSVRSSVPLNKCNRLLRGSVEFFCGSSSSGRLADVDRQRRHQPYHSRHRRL
Protocol: Cruzain is a cysteine protease from the tropical parasite Trypanosoma cruzi. This assay protocol is for an initial exploratory first round of benzimidazole-based inhibitors. Cruzain was assayed by the use of fluorogenic coumarin-based substrate Z-FR-AMC: proteolytic cleavage releases AMC, whose fluorescence is measured at 360 nm excitation and 450 nm emission. Purified cruzain was supplied by the labs of Prof. James McKerrow and Brian Shoichet, UC San Francisco. This assay had 0.01% Triton X-100 concentration.
See following references for additional details:
Assay Provider: Shoichet, Brian; University of California, San Fancisco
Screening Center PI: Austin, C.P.
Screening Center: NIH Chemical Genomics Center [NCGC]
Buffer: 100 mM Sodium Acetate, pH 5.5, 5 mM DTT, Triton X-100 concentration: 0.01%.
Buffer in columns 3 and 4 as negative control (no enzyme).
Substrate solution: 2 uM final concentration of Z-FR-AMC (catalog number I-1160, Bachem) dispensed throughout the plate.
Enzyme: 1.5 nM Cruzain final concentration in columns 1, 2, 5-48. Column 1 is neutral (100% activity). Column 2 contained titration of covalent inhibitor K11777, starting concentration 1 mM, then 1:2 dilution in duplicate).
Three uL of enzyme or buffer were dispensed to 1536-well Greiner black solid bottom plates. Compounds and controls (23 nL) were transferred via Kalypsys PinTool. The plates were incubated for 15 min at room temperature, and then 1 uL of substrate solution was added to start the reaction. The plates were immediately transferred to and read 4 times every 30 seconds for 2 min on ViewLux High-throughput CCD imager (Perkin-Elmer) using 360 nm excitation and 450 nm emission fluorescence protocol. The fluorescence intensity difference between the third and the first time points (time lapse of 60 seconds) was used to compute reaction progress.

| Compound | activity change, negative = inhibition [%] | Potency |
| --- | --- | --- |
| O=C(Cc1nnc(-c2nc3ccccc3[nH]2)o1)Nc1cc(C(F)(F)F)ccc1Cl | 4.58 | – |
| CC(C)(C)OC(=O)Cc1nnc(-c2nc3ccccc3[nH]2)o1 | -0.371 | – |
| O=C(COc1ccccc1Br)NCCc1nc2ccccc2[nH]1 | – | 3.63 µM (active) |
| Cc1ccc(C)c(OCCn2c(CCNC(=O)C3CCCCC3)nc3ccccc32)c1 | – | 1.62 µM (active) |
| O=C(NNC(=O)c1nc2ccccc2[nH]1)OCc1ccccc1 | -7.65 | – |
| O=C(NCCc1nc2ccccc2n1CCO)C1CCCCC1 | – | 6.46 µM (active) |
| O=C(NCc1nnc(-c2nc3ccccc3[nH]2)o1)C1CCCCC1 | 10.7 | – |
| CC(C)(C)OC(=O)NCc1nnc(-c2nc3ccccc3[nH]2)o1 | -4.26 | – |
| CC(C)(C)OC(=O)NCC(=O)NNC(=O)c1nc2ccccc2[nH]1 | 2.49 | – |
| O=C(COc1ccc(F)cc1)NCCc1nc2ccccc2[nH]1 | – | 4.08 µM (active) |
| Cc1ccc(C)c(OCCn2c(CCNC(=O)COc3ccc(F)cc3)nc3ccccc32)c1 | – | 9.13 µM (active) |
